We go through 20 compounds from the supplement of paper PMC10127200.

Structures can show the parent of a compound that is named as a salt.

Assay in all cases: Euclidean distance of Cell Painting phenotypic profile (signed KS, 77 features) to DMSO centroid (dimensionless distance); 5 or 10 uM (library dependent); higher = stronger phenotypic change vs DMSO (phenoactivity)
Details in all cases: 48 h

In one assay the test system is 786-O. The procedure, abridged: (§1)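 Stained cells were imaged confocally at 20X with 9 fields per well, after 48 h of exposure to library compounds at 10 or 5 uM (set by library; 0.1% DMSO final). The cells were five cancer lines and a healthy fibroblast line. From the images, Harmony extracted 77 features, each expressed as a signed Kolmogorov-Smirnov statistic relative to same-plate vehicle wells. Phenoactivity is measured as Euclidean distance to the median vehicle profile, using plate-position-corrected, correlation-weighted profiles averaged across replicates at the top dose.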

For a further assay, the system named is A549. The procedure, abridged:
as §1

In a further assay the test system is FB. The procedure, abridged:
as §1

For another assay, the system named is HEPG2. A digest of the protocol:
as §1

In a further assay the test system is OVCAR4. The procedure, abridged: as §1

Take `C=C(NC(=O)C(=C)NC(=O)c1csc(C2=N[C@@H]3c4csc(n4)[C@H]4NC(=O)c5csc(n5)[C@H]([C@](C)(O)[C@@H](C)O)NC(=O)[C@H]5CSC(=N5)/C(=C/C)NC(=O)[C@H]([C@@H](C)O)NC(=O)c5csc(n5)[C@]3(CC2)NC(=O)[C@H](C)NC(=O)C(=C)NC(=O)[C@H](C)NC(=O)[C@H]([C@@H](C)CC)N[C@@H]2C=Cc3c([C@H](C)O)cc(nc3[C@H]2O)C(=O)O[C@@H]4C)n1)C(N)=O` [Thiostrepton]: the Euclidean distance in the assay on 786-O is 4.46; with A549, 2.6; in the assay with FB, 4.95; in the assay with HEPG2, 4.36; in the assay with OVCAR4, 2.62.
For `COc1cc(N)cn[n+]1-c1ccccc1` [Amezinium (methylsulfate)] the same measures were 1.39, 0.864, 0.801, 0.523 and 1.16.
For `O=C(CCCN1CCC(O)(c2ccc(Cl)cc2)CC1)c1ccc(F)cc1` [Haloperidol] the same measures were 1.27, 0.777, 1.09, 1.04 and 1.95.
For `O=c1c(-c2ccc(O)cc2)coc2c([C@@H]3O[C@H](CO)[C@@H](O)[C@H](O)[C@H]3O)c(O)ccc12` [Puerarin], the Euclidean distance in the assay with 786-O amounted to 0.929; in the assay on A549, 0.728; with FB, 0.661; with HEPG2 it was 0.584; with OVCAR4, 1.35.
For `O=C(C1CCCCC1)N1CC(=O)N2CCc3ccccc3C2C1` (stereo not given) [Praziquantel] the same measures were 0.868, 0.773, 0.97, 0.33 and 1.36.
For `CCOC(=O)C1=C(C)NC(C)=C(C(=O)OC)C1c1cccc(Cl)c1Cl` (stereo not given) [Felodipine] the same measures were 1.02, 1.19, 0.651, 0.85 and 0.942.
For `Nc1ccc(S(=O)(=O)Nc2nccs2)cc1` [Sulfathiazole] the same measures were 0.815, 0.811, 0.62, 0.824 and 0.818.
For `COc1ccc(-n2nc(C(N)=O)c3c2C(=O)N(c2ccc(N4CCCCC4=O)cc2)CC3)cc1` [Apixaban], the Euclidean distance in the assay on 786-O turned out to be 2.4; in the assay with A549, 2.33; with FB, 3.79; with HEPG2 it was 1.17; in the assay on OVCAR4 it was 2.13.
Take `CN1CC[C@H](c2c(O)cc(O)c3c(=O)cc(-c4ccccc4Cl)oc23)[C@H](O)C1` [Flavopiridol (Alvocidib)]: the Euclidean distance with 786-O was determined as 3.09; in the assay on A549 it was 3.07; in the assay on FB it was 3.22; in the assay on HEPG2, 2.66; in the assay on OVCAR4, 3.72.
For the compound `COc1ccc2cc1Oc1ccc(cc1)C[C@H]1c3cc(c(OC)cc3CCN1C)Oc1c(OC)c(OC)cc3c1[C@H](C2)N(C)CC3` [Tetrandrine], the Euclidean distance was determined as 4.3 in the assay with 786-O; 4.1 in the assay with A549; 2.97 in the assay with FB; 1.84 in the assay with HEPG2; 2.11 in the assay on OVCAR4.
For `CNCCCC1c2ccccc2C=Cc2ccccc21` [Protriptyline hydrochloride] the same measures were 1.15, 0.784, 1.82, 1.74 and 0.952.
For `C[C@]12C=CC(=O)N[C@@H]1CC[C@@H]1[C@@H]2CC[C@]2(C)[C@@H](C(=O)Nc3cc(C(F)(F)F)ccc3C(F)(F)F)CC[C@@H]12` [Dutasteride] the same measures were 1.17, 1.7, 1.03, 0.422 and 1.01.
For `O=C1c2ccccc2C(=O)C1c1ccccc1` [Phenindione] the same measures were 0.966, 1.04, 1.16, 0.74 and 1.1.
Consider `CCCNC(C)C(=O)Nc1c(C)csc1C(=O)OC` (stereo not given) [Articaine HCl], for which the Euclidean distance came to 1.24 in the assay on 786-O; 0.941 in the assay on A549; 0.813 in the assay on FB; 0.87 in the assay on HEPG2; 1.06 with OVCAR4.
For `C[C@H](CCC(=O)O)[C@H]1CC[C@H]2[C@@H]3[C@@H](O)C[C@@H]4C[C@H](O)CC[C@]4(C)[C@H]3CC[C@]12C` [Ursodiol] the same measures were 1.16, 0.853, 1.04, 0.517 and 0.943.
For `CC[C@H](C)[C@H](N)C1=N[C@H](C(=O)N[C@@H](CC(C)C)C(=O)N[C@H](CCC(=O)O)C(=O)N[C@H](C(=O)N[C@H]2CCCCNC(=O)[C@H](CC(N)=O)NC(=O)[C@@H](CC(=O)O)NC(=O)[C@H](Cc3cnc[nH]3)NC(=O)[C@@H](Cc3ccccc3)NC(=O)[C@H]([C@@H](C)CC)NC(=O)[C@@H](CCCN)NC2=O)[C@@H](C)CC)CS1` [Bacitracin] the same measures were 1.65, 1.13, 0.901, 0.726 and 1.22.
As to `CCN(CC)C(=O)c1cccnc1` [Nikethamide], the Euclidean distance in the assay with 786-O is 1.44; with A549, 1.13; with FB it was 1.17; in the assay with HEPG2, 0.66; in the assay on OVCAR4 it was 1.38.
For `CC(C)n1c(/C=C/C(O)CC(O)CC(=O)O)c(-c2ccc(F)cc2)c2ccccc21` (stereo not given) [Fluvastatin Sodium] the same measures were 3.02, 2.4, 3.84, 1.86 and 2.29.
For `CN1CC[C@@H](NC(=O)Nc2ccc(C#N)cc2)C[C@@H]1c1nc2ccccc2[nH]1` the same measures were 2.28, 1.79, 3.81, 1.1 and 1.73.
For `O=c1n(CCCN2CCN(c3cccc(Cl)c3)CC2)nc2ccccn12` [Trazodone] the same measures were 0.477, 1.03, 0.908, 0.599 and 1.37.
